# Measured values published in PubChem BioAssay (EPA / NIEHS).
# The source made the active and inactive calls. How the source made its calls: active means hit-call score of the fitted dose curve at least 0.9, where 1 is the maximum; inactive means score below 0.9.
# Columns and labels:
# [1] = APR_HepG2_CellCycleArrest_24hr: Apredica 24-hour HepG2 Assay for Cell Cycle Arrest (AID 2282905); conditions: imaging, actives raise or lower the signal;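 further: cell cycle arrest scored as ratio of 2N to 4N nuclear DNA content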
# Method in brief: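 HepG2, 24 hr dosing, 10-pt 0.39–200 uM in duplicate, 0.5% DMSO. Fixed 3.7% formaldehyde, permeabilized 0.5% Triton X-100, Hoechst 33342 2 ug/mL. Imaged 20x; nuclear DNA content quantified; bidirectional fit vs DMSO.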
# [2] = APR_HepG2_StressKinase_1hr: Apredica 1-hour HepG2 Assay for Stress Kinase (AID 2282906); conditions: HepG2 stress kinase (phospho-c-Jun) imaging, actives raise or lower the signal
# Method in brief: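 HepG2 cells dosed 0.39-200 uM (0.5% DMSO) for 1 h, then formaldehyde-fixed. Stress kinase read by phospho-c-Jun immunofluorescence using high-content imaging; bidirectional fit vs DMSO.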
# [3] = APR_HepG2_NuclearSize_24hr: Apredica 24-hour HepG2 Assay for Nuclear Size (AID 2282907); conditions: high-content imaging, actives raise or lower the signal
# Method in brief: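 HepG2, 24 hr dosing, 10-pt 0.39–200 uM, duplicates, 0.5% DMSO final; 3.7% formaldehyde fix, 0.5% Triton X-100; Hoechst 33342 nuclear stain; ArrayScan HCS, Cell Cycle analysis → nuclear size; bidirectional fit vs DMSO.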
# [4] = APR_HepG2_CellLoss_24hr: Apredica 24-hour HepG2 Assay for Cell Loss (AID 2282908); conditions: high-content imaging
# Method in brief: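 10-pt dose, 0.39–200 uM, n=2/plate; DMSO 0.5% v/v final as negative control. Fix 3.7% formaldehyde 30 min RT, permeabilize 0.5% Triton X-100, stain Hoechst 33342 2 ug/mL, image 20x. Nuclear count, bidirectional fit vs DMSO.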
# [5] = APR_HepG2_MicrotubuleCSK_24hr: Apredica 24-hour HepG2 Assay for Microtubule CSK Stabilty (AID 2282909); conditions: HepG2 microtubule cytoskeleton imaging, actives raise or lower the signal
# Method in brief: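 Human liver HepG2, 24 h dosing, 0.39–200 uM ×10 conc, dup, 0.5% DMSO. 3.7% formaldehyde fix, 0.5% Triton perm, anti-alpha-tubulin (1:200)/Cy5 secondary + Hoechst. HCS imaging, 6 fields/well; gain/loss fit vs DMSO.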
# [6] = APR_HepG2_MitoticArrest_24hr: Apredica 24-hour HepG2 Assay for Mitotic Arrest (AID 2282910); conditions: high-content imaging, actives raise or lower the signal
# Method in brief: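 HepG2 cells, 24 h exposure at 0.39-200 uM (10 concentrations, duplicate, 0.5% DMSO). Fixed, stained for phospho-histone H3 with Hoechst; imaged by high-content microscopy, bidirectional fit versus DMSO.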
# [7] = APR_HepG2_MitoMembPot_24hr: Apredica 24-hour HepG2 Assay for Mitochondrial Membrane Potential (AID 2282911); conditions: imaging, actives raise or lower the signal
# Method in brief: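 Mitochondrial dye uptake (MitoTracker Red CMXRos, 250 nM, 30 min pre-fixation) in HepG2 after 24 hr compound exposure, 0.39–200 uM; ArrayScan images at 20x, activity fitted in both directions relative to DMSO.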
# [8] = APR_HepG2_MitoMass_24hr: Apredica 24-hour HepG2 Assay for Mitochondrial Mass (AID 2282912); conditions: high-content imaging, actives raise or lower the signal
# Method in brief: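 Mitochondrial mass is read as MitoTracker Red fluorescence intensity from automated imaging, with bidirectional curve fitting relative to DMSO. HepG2 cells received compound (0.39–200 uM, 0.5% DMSO final) for 24 hr and were dye-loaded (250 nM, 30 min) before formaldehyde fixation.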
# [9] = APR_HepG2_CellCycleArrest_72hr: Apredica 72-hour HepG2 Assay for Cell Cycle Arrest (AID 2282914); conditions: high-content imaging, actives raise or lower the signal
# Method in brief: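 Using multiplexed high-content imaging, HepG2 nuclei stained with Hoechst 33342 (2 ug/mL) were analysed for DNA content after fixation and permeabilization. Treatment lasted 72 hr across 0.39–200 uM in duplicate with final DMSO 0.5% v/v; DMSO served as negative control.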
# [10] = APR_HepG2_P-H2AX_72hr: Apredica 72-hour HepG2 Assay for H2AX Phosphorylation (AID 2282916); conditions: imaging, actives raise or lower the signal;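 further: phospho-histone H2A.x immunostain intensity per cell marking DNA damage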
# Method in brief: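 HepG2; cpd 0.39–200 uM ×10 conc, duplicates; 0.5% DMSO; 72 hr. Fix 3.7% formaldehyde 30 min RT, 0.5% Triton X-100 10 min. Anti-phospho-H2A.x 1:200 + Hoechst 2 ug/mL, 60 min RT; ArrayScan imaging.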
# [11] = APR_HepG2_MitoticArrest_72hr: Apredica 72-hour HepG2 Assay for Mitotic Arrest (AID 2282918); conditions: high-content imaging, actives raise or lower the signal
# Method in brief: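 Using high-content imaging of fixed HepG2 cells, phospho-histone H3 signal was measured following a 72 hr incubation with ten-point compound dilutions up to 200 uM. DMSO served as the negative control and baseline for bidirectional curve fitting.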
# [12] = APR_HepG2_MicrotubuleCSK_72hr: Apredica 72-hour HepG2 Assay for Microtubule CSK Stabilty (AID 2282919); conditions: HepG2 microtubule cytoskeleton, high-content imaging, actives raise or lower the signal
# Method in brief: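 HepG2 cells were exposed 72 hr to compound at 0.39–200 uM in duplicate (0.5% DMSO final), then fixed and permeabilized. Alpha-tubulin immunofluorescence was imaged by high-content microscopy, with bidirectional fitting against DMSO and taxol as positive control.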
# [13] = APR_HepG2_P-H2AX_24hr: Apredica 24-hour HepG2 Assay for H2AX Phosphorylation (AID 2282920); conditions: high-content imaging, actives raise or lower the signal
# Method in brief: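 Human HepG2 liver cells, treated 24 hr with test chemicals (0.39–200 uM, final DMSO 0.5% v/v), are fixed and co-stained for phospho-H2A.x and c-Jun with Hoechst. Imaged intensity is fitted in both directions against DMSO controls.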
# [14] = APR_HepG2_StressKinase_72hr: Apredica 72-hour HepG2 Assay for Stress Kinase (AID 2282921); conditions: HepG2 stress kinase (phospho-c-Jun) imaging, actives raise or lower the signal
# Method in brief: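 Dose 0.39–200 uM (10 pts, duplicate), 0.5% DMSO; 72 h; fix 3.7% formaldehyde 30 min RT; Triton permeabilize; anti-phospho-c-Jun/Cy3 + Hoechst 60 min RT; image 20x; fit gain/loss vs DMSO.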
# [15] = APR_HepG2_StressKinase_24hr: Apredica 24-hour HepG2 Assay for Stress Kinase (AID 2282922); conditions: HepG2 stress kinase (phospho-c-Jun) imaging, actives raise or lower the signal
# Method in brief: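 HepG2 cells exposed 24 h to 0.39–200 uM compound in duplicate (0.5% v/v DMSO final). Cells fixed in 3.7% formaldehyde, permeabilized and immunostained for phospho-c-Jun; read by high-content fluorescence imaging, fitted bidirectionally against DMSO.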
# [16] = APR_HepG2_p53Act_72hr: Apredica 72-hour HepG2 Assay for p53 Activation (AID 2282923); conditions: high-content imaging, actives raise or lower the signal;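 further: average cellular p53 protein immunofluorescence intensity in HepG2 cells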
# Method in brief: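 10-pt conc. 0.39–200 uM, duplicate, 0.5% DMSO; 72 hr exposure; 3.7% formaldehyde fix, 0.5% Triton perm; sheep anti-p53/Cy5 + Hoechst; ArrayScan 20x, 6 images/well; gain/loss fit vs DMSO.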
# [17] = APR_HepG2_MitoMass_72hr: Apredica 72-hour HepG2 Assay for Mitochondrial Mass (AID 2282924); conditions: high-content imaging, actives raise or lower the signal;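 further: MitoTracker Red CMXRos stain intensity per cell imaged as mitochondrial mass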
# Method in brief: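 HepG2 cells dosed 72 hr at 0.39–200 uM (0.5% DMSO), in duplicate. MitoTracker Red CMXRos 250 nM loaded 30 min before formaldehyde fixation; high-content fluorescence imaging, bidirectional fit versus DMSO.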
# [18] = APR_HepG2_CellLoss_72hr: Apredica 72-hour HepG2 Assay for Cell Loss (AID 2282915); conditions: high-content imaging
# Method in brief: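 HepG2 cells exposed 72 h to compound at 0.39–200 uM (10 concentrations, duplicate) in 0.5% DMSO. Fixed with 3.7% formaldehyde and Hoechst 33342-stained. Imaged at 20x; nuclear count gives cell number, fitted bidirectionally versus DMSO.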
# [19] = APR_HepG2_MitoMembPot_72hr: Apredica 72-hour HepG2 Assay for Mitochondrial Membrane Potential (AID 2282917); conditions: imaging, actives raise or lower the signal
# Method in brief: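 HepG2 cells dosed 72 hr with compound at 0.39–200 uM in duplicate, 0.5% v/v DMSO final. Mitochondria stained with 250 nM MitoTracker Red CMXRos for 30 min before formaldehyde fixation, imaged by high-content fluorescence; bidirectional fit versus DMSO.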
# [20] = APR_HepG2_p53Act_24hr: Apredica 24-hour HepG2 Assay for p53 Activation (AID 2282913); conditions: high-content imaging, actives raise or lower the signal;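 further: p53 protein immunofluorescence averaged per cell in HepG2 with Hoechst nuclei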
# Method in brief: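 Following 24 hr dosing of HepG2 at 0.39–200 uM, the cells undergo formaldehyde fixation, Triton permeabilization and multiplexed antibody labeling that includes p53 (Cy5). Signal from the imaging is referenced to DMSO solvent controls.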
smiles,measurement,setting,value
CCOc1nc(F)cc2nc(S(=O)(=O)Nc3c(Cl)cccc3Cl)nn12,outcome,[1],inactive
same,outcome,[2],inactive
same,outcome,[3],inactive
same,outcome,[4],inactive
same,outcome,[5],inactive
same,outcome,[6],inactive
same,outcome,[7],inactive
same,outcome,[8],inactive
same,outcome,[9],inactive
same,outcome,[10],inactive
same,outcome,[11],inactive
same,outcome,[12],inactive
same,outcome,[13],inactive
same,outcome,[14],inactive
same,outcome,[15],inactive
same,outcome,[16],inactive
same,outcome,[17],inactive
CC1(C)C(C(=O)OC(C#N)c2cccc(Oc3ccccc3)c2)C1(C)C (configuration not stated),outcome,[1],inactive
same,outcome,[2],inactive
same,outcome,[3],inactive
same,outcome,[4],inactive
same,outcome,[5],inactive
same,outcome,[6],inactive
same,outcome,[7],inactive
same,outcome,[8],inactive
same,outcome,[9],inactive
same,AC50,[18],70.3 µM (active)
same,outcome,[10],inactive
same,outcome,[19],inactive
same,AC50,[12],100 µM (active)
same,outcome,[13],inactive
same,outcome,[14],inactive
same,outcome,[15],inactive
same,outcome,[16],inactive
same,outcome,[17],inactive
Cc1cnc(C2=NC(C)(C(C)C)C(=O)N2)c(C(=O)O)c1 (configuration not stated),outcome,[1],inactive
same,outcome,[3],inactive
same,outcome,[4],inactive
same,outcome,[5],inactive
same,outcome,[6],inactive
same,outcome,[7],inactive
same,outcome,[8],inactive
same,outcome,[20],inactive
same,outcome,[9],inactive
same,outcome,[18],inactive
same,outcome,[10],inactive
same,outcome,[19],inactive
same,outcome,[12],inactive
same,outcome,[13],inactive
same,outcome,[14],inactive
same,outcome,[15],inactive
same,outcome,[16],inactive
same,outcome,[17],inactive
COc1cc(OC)nc(NC(=O)NS(=O)(=O)c2ncccc2OCC(F)(F)F)n1,outcome,[1],inactive
same,outcome,[3],inactive
same,outcome,[4],inactive
same,outcome,[5],inactive
same,outcome,[6],inactive
same,outcome,[7],inactive
same,outcome,[8],inactive
same,outcome,[20],inactive
same,outcome,[9],inactive
same,outcome,[18],inactive
same,outcome,[10],inactive
same,outcome,[19],inactive
same,outcome,[11],inactive
same,outcome,[12],inactive
same,outcome,[13],inactive
same,outcome,[14],inactive
same,outcome,[15],inactive
same,outcome,[16],inactive
same,outcome,[17],inactive
COP(=S)(OC)Oc1ccc([N+](=O)[O-])c(C)c1,outcome,[1],inactive
same,outcome,[2],inactive
same,outcome,[3],inactive
same,outcome,[4],inactive
same,outcome,[5],inactive
same,outcome,[6],inactive
same,outcome,[7],inactive
same,outcome,[8],inactive
same,outcome,[20],inactive
same,outcome,[9],inactive
same,outcome,[10],inactive
same,outcome,[11],inactive
same,outcome,[12],inactive
same,outcome,[13],inactive
same,outcome,[14],inactive
same,outcome,[15],inactive
same,outcome,[16],inactive
same,outcome,[17],inactive
COP(=S)(OC)SCn1nnc2ccccc2c1=O,outcome,[1],inactive
same,outcome,[2],inactive
same,outcome,[3],inactive
same,outcome,[4],inactive
same,outcome,[5],inactive
same,outcome,[6],inactive
same,outcome,[7],inactive
same,outcome,[8],inactive
same,outcome,[20],inactive
same,AC50,[9],100 µM (active)
same,outcome,[10],inactive
same,outcome,[11],inactive
same,outcome,[12],inactive
same,outcome,[13],inactive
same,outcome,[14],inactive
same,outcome,[15],inactive
same,outcome,[16],inactive
same,outcome,[17],inactive
N#Cc1c(Cl)cccc1Cl,outcome,[1],inactive
same,outcome,[2],inactive
same,outcome,[3],inactive
same,outcome,[4],inactive
same,outcome,[5],inactive
same,outcome,[6],inactive
same,outcome,[7],inactive
same,outcome,[8],inactive
same,outcome,[9],inactive
same,outcome,[10],inactive
same,outcome,[19],inactive
same,outcome,[11],inactive
same,outcome,[12],inactive
same,outcome,[13],inactive
same,outcome,[14],inactive
same,outcome,[15],inactive
same,outcome,[16],inactive
same,outcome,[17],inactive
Cc1c(COC(=O)[C@@H]2[C@H](/C=C(\Cl)C(F)(F)F)C2(C)C)cccc1-c1ccccc1,outcome,[1],inactive
same,outcome,[2],inactive
same,outcome,[3],inactive
same,outcome,[4],inactive
same,outcome,[5],inactive
same,outcome,[6],inactive
same,outcome,[7],inactive
same,outcome,[8],inactive
same,outcome,[9],inactive
same,outcome,[10],inactive
same,outcome,[12],inactive
same,outcome,[13],inactive
same,outcome,[14],inactive
same,outcome,[15],inactive
same,outcome,[16],inactive
same,outcome,[17],inactive
CN/C(=N\[N+](=O)[O-])NCc1cnc(Cl)s1,outcome,[1],inactive
same,outcome,[2],inactive
same,outcome,[3],inactive
same,outcome,[4],inactive
same,outcome,[5],inactive
same,outcome,[6],inactive
same,outcome,[7],inactive
same,outcome,[8],inactive
same,outcome,[20],inactive
same,outcome,[9],inactive
same,outcome,[18],inactive
same,outcome,[10],inactive
same,outcome,[19],inactive
same,outcome,[11],inactive
same,outcome,[12],inactive
same,outcome,[13],inactive
same,outcome,[14],inactive
same,outcome,[15],inactive
same,outcome,[16],inactive
same,outcome,[17],inactive
